Results from PubChem BioAssay AID493026 (Johns Hopkins Ion Channel Center, 2011).
Out of some 1,000 compounds screened, about 150 (15%) were called active.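 How the source made its calls: active means activity change at least 3 SD of negative controls below their mean in both duplicate wells; inactive means the rest.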 Only a selection was taken, and actives are over-represented in it overall.

Each compound was assayed against Potassium voltage-gated channel subfamily KQT member 1 (Homo sapiens) (UniProt P51787) (assay: human KCNQ1 channel inhibition, counter-screen for KCNQ2 inhibitor project, cell-based, FluxOR thallium flux (AID 493026;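 further: CHO cells stably transfected with KCNQ1 and depolarized by potassium stimulus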;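 on activity change, negative = inhibition: peak minus minimum fluorescence over baseline after thallium addition; 0% = vehicle negative control and -100% = blank without thallium stimulus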)). Conditions: KCNQ1-expressing cells, FluxOR thallium flux fluorescence, at 10 µM; hits give low values.
Chain of Potassium voltage-gated channel subfamily KQT member 1 (Homo sapiens) (P51787 whole entry, looked up): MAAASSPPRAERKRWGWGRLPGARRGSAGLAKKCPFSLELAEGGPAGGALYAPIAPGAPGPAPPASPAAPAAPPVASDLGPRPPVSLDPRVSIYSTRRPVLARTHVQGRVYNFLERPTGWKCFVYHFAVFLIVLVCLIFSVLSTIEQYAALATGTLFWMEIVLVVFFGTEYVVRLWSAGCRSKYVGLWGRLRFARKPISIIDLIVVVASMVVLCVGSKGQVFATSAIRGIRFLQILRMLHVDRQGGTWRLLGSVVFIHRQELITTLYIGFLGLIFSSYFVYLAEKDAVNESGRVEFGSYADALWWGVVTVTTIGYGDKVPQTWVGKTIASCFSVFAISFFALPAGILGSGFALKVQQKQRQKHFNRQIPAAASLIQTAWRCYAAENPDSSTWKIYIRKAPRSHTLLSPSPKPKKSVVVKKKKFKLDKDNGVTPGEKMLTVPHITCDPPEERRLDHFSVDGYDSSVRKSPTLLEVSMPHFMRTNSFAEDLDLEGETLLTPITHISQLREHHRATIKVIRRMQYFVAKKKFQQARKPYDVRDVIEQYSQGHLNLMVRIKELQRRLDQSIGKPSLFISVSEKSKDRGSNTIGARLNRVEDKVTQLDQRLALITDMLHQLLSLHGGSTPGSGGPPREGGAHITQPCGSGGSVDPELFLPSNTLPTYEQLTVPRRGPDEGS
For `CC(C)N(C(=O)CSc1nc(COc2ccccc2)nc2ccccc12)C(C)C`, the activity change, negative = inhibition was -44% (active). For `Cc1ccc(C(=O)c2c(NC(=O)c3ccccc3)sc(C)c2C)cc1`, the activity change, negative = inhibition was “inactive”. `Cc1cccc(C(=O)OC(C)C(=O)NC2CCCc3ccccc32)c1O` (stereo unspecified) was tested, and the activity change, negative = inhibition was “inactive”. In the case of `C=CS(=O)c1sc(Cl)c(N2CCOCC2)c1[N+](=O)[O-]` (stereo unspecified), the activity change, negative = inhibition is reported as -35% (active). For `CC(NC(=S)NNS(=O)(=O)c1ccc(C(C)(C)C)cc1)c1ccccc1` (stereo unspecified), the activity change, negative = inhibition was “inactive”. With `Cc1ccccc1N1CCN(CC(=O)NCc2ccc(Cl)cc2)CC1` the activity change, negative = inhibition was “inactive”. With `Cc1ccc(C2=Nc3c(ccc4ccccc34)C(c3ccncc3)=NN2)cc1` the activity change, negative = inhibition was “inactive”. With `Cc1ccccc1C(=O)Nc1ccccc1Sc1ccccc1` the activity change, negative = inhibition was “inactive”. For `O=C(Nc1ccccc1Cl)/C(Cl)=C(\Cl)S(=O)c1ccccc1` (stereo unspecified), the activity change, negative = inhibition was “inactive”. With `CN(Cc1ccccc1F)C(=O)C(Cc1ccccc1)NC(=O)c1ccccc1` (stereo unspecified) the activity change, negative = inhibition was “inactive”. `CCOC(=O)C(C)Sc1nc2ccccc2c(=O)n1CC1CCCCC1` (stereo unspecified) was tested, and the activity change, negative = inhibition was -33.5% (active). With `O=C(Nc1ccc(Cl)c(Cl)c1)N1CC=C(c2ccccc2)CC1` the activity change, negative = inhibition was “inactive”. For `CSCc1cc(N(C)C)nc(SCc2ccc(Cl)cc2Cl)n1`, the activity change, negative = inhibition was “inactive”. `CCc1ccc2ncc(C(=O)c3ccccc3)c(N3CCOCC3)c2c1` was tested, and the activity change, negative = inhibition was “inactive”. For `Cc1ccc(C(C)C)cc1OCC(=O)Nc1ccccc1N1CCCC1`, the activity change, negative = inhibition was “inactive”. For `CC(C)[C@H](NC(=O)OCc1ccccc1)C(=O)OCc1ccccc1`, the activity change, negative = inhibition was “inactive”. In the case of `COc1ccc(Cl)cc1NC(=O)CN(C)Cc1ccc(OC)c(OC)c1`, the activity change, negative = inhibition is reported as “inactive”. For `COc1cccc(COc2ccc(N(C)S(=O)(=O)c3ccccc3)cc2)c1`, the activity change, negative = inhibition was “inactive”. For `CC(C)C(NC(=O)OCc1ccccc1)C(=O)OCC(=O)N1C(C)CCCC1C` (stereo unspecified), the activity change, negative = inhibition was “inactive”. For `CCc1ccc(-c2cc(C(=O)NCc3ccco3)c3ccccc3n2)s1`, the activity change, negative = inhibition was “inactive”. For `CCOC(=O)N1CCC(N(CCOC)C(=O)Nc2ccc(C)c(C)c2)CC1`, the activity change, negative = inhibition was -30.5% (active). For `C=CCn1c(SCC(=O)/C(C#N)=C(\C)N)nc2sc(C)c(C)c2c1=O`, the activity change, negative = inhibition was “inactive”. `Cc1nc2ccccc2c(-c2ccccc2)c1C(=O)c1ccccc1` was tested, and the activity change, negative = inhibition was “inactive”. `CCc1ccccc1NC(=O)/C(=C/c1ccccc1)c1ccccc1` was tested, and the activity change, negative = inhibition was -27% (active). `CC(C(=O)NCC1CCCCC1)N(C)Cc1cccc(Cl)c1` (stereo unspecified) was tested, and the activity change, negative = inhibition was -42.5% (active). `Cc1ccc(N2C(=O)C3C(c4ccccc4)(C2=O)C3(c2ccccc2)c2ccccc2)cc1` (stereo unspecified) was tested, and the activity change, negative = inhibition was “inactive”. For `O=C(OCC(=O)N(CCc1ccccc1)Cc1ccccc1)c1ccccc1[N+](=O)[O-]`, the activity change, negative = inhibition was “inactive”. For `COC(=O)C1=C(C)N(C(C)c2ccccc2)C(=O)/C1=C\c1ccco1` (stereo unspecified), the activity change, negative = inhibition was “inactive”. `Fc1ccc2[nH]c3c(N4CCSCC4)ncnc3c2c1` was tested, and the activity change, negative = inhibition was “inactive”. `CCc1ccc(-c2nn(-c3ccccc3)cc2CSC(=N)N)cc1` was tested, and the activity change, negative = inhibition was -39.5% (active). In the case of `COc1ccc(CN(C)C(C)C(=O)NC2CCCc3ccccc32)cc1` (stereo unspecified), the activity change, negative = inhibition is reported as “inactive”.
